The list is not random: actives were taken first. Their share in the collection is about 4.6%.
tim23-1 inh = tim23-1 yeast growth inhibition; S. cerevisiae tim23-1 growth, BacTiter-Glo luminescence, 24 h; inhibition, % at 20 µM; hit rate 1.3% among 330,000; AID 463212;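 active means growth inhibition of the mutant yeast at or above 50%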;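 further: temperature-sensitive mutant grown at 25 °C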
PfHsp90 yeast 2 = inhibits growth of yeast expressing Plasmodium falciparum Hsp90 | S. cerevisiae expressing PfHsp90, BacTiter-Glo ATP, 48 h; yeast lacking PDR1 and PDR3 efflux regulators | inhibition, % at 9.4 µM | hit rate 0.32% among 310,000 | AID 504621;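 active means every replicate shows inhibition above about 80%, whatever the replicate mean, limit read from the data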
NALP3 yeast inh = inhibitors of NALP3 inflammasome in yeast. Yeast reconstituted NLRP3/ASC/caspase-1, beta-gal luminescence, 24 h. inhibition, % at 10 µM. hit rate 0.39% among 330,000;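 active means inhibition of 50% or more; inactive means inhibition below 50%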
SKKanGAS inh = blocks kanamycin growth of S. pyogenes SKKanGAS strain. BacTiter-Glo, 6 h. hit rate 1.3% among 300,000. inhibition, % at 7.5 µM;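 active means mean replicate score, as percent of positive control median, at least 50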;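 further: strain carries kanamycin resistance gene driven by streptokinase promoter and grows in 40 µg/ml kanamycin; loss of luminescence reflects streptokinase promoter inhibition or plain growth inhibition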
tim10-1 inh = inhibits growth of tim10-1 mutant yeast. hit rate 2.2% among 330,000. inhibition, % at 20 µM. S. cerevisiae tim10-1 ts strain growth, BacTiter-Glo, 24 h;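 active means inhibition of at least 40%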;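 further: mutant grown at 25 °C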
TIM10 inh = TIM10 yeast growth inhibition; S. cerevisiae TIM10 strain growth, BacTiter-Glo luminescence, 24 h; inhibition, % at 10 µM; hit rate 1.4% among 330,000; AID 463195;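 active means inhibition of 40% or more at the single tested concentration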;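 further: wild-type TIM10 isogenic control strain grown at permissive 25 °C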
TIM10 conf = TIM10 yeast growth inhibition, confirmed; shares compounds with TIM10 inh; S. cerevisiae tim10 strain growth, BacTiter-Glo luminescence, 24 h; inhibition, % at 10 µM; hit rate 63% among 4,600;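 active means inhibition of yeast growth at or above a set limit in either of two replicates at 10 µM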; further: this counterscreen used the strain with wild-type TIM10
Each line names hits and unclear results; the compound was inactive in the other large screens (follow-up assays come after a bar, where shown).

Cc1cccc(C(=O)OCC(=O)Nc2c(C)n(C)n(-c3ccccc3)c2=O)c1O	none (no result: SKKanGAS inh)
Cc1ccc(C(=O)N/C(=C\c2ccccc2F)c2nc(=S)[nH][nH]2)cc1	none
Cc1ccc(C(=O)N2c3ccccc3OCC2C)cc1 (stereo not given)	none
CC(C)(C)c1cc(NCc2ccccn2)n2ncc(-c3ccccc3)c2n1	PfHsp90 yeast 2 108, SKKanGAS inh 108, TIM10 inh 52 | TIM10 conf 42
Cc1cc(C(=O)OCC(=O)Nc2c(Cl)cccc2C(F)(F)F)c(C)o1	none (no result: PfHsp90 yeast 2)
CNc1nnc(-c2cc3cc(Cl)ccc3oc2=O)s1	TIM10 inh 46.2 (no result: PfHsp90 yeast 2) | TIM10 conf 32.7
COc1ccc(C(=O)/C=C/C(=O)N(Cc2ccc(F)cc2)C(C(=O)NC2CCCCC2)c2ccncc2)c(O)c1 (stereo not given)	TIM10 inh 44.1 | TIM10 conf inactive
O=C(N/N=C/c1ccccn1)c1cc(-c2ccc(Cl)cc2)nc2ccccc12	PfHsp90 yeast 2 98.7, SKKanGAS inh 61.5, TIM10 inh 47.4 | TIM10 conf 49.7
COc1ccc(CNC(=O)CSc2cccc3cccnc23)cc1	TIM10 inh 50.9 | TIM10 conf inactive
COc1ccc2cc3cc(C(=O)NCCCN4CCc5ccccc5C4)sc3nc2c1	TIM10 inh 62.8 | TIM10 conf 54.3
O=C(NC(=S)NNC(=O)c1ccccc1O)c1ccc([N+](=O)[O-])cc1	none
Cc1ccc(NC(=O)c2cccs2)cc1[N+](=O)[O-]	TIM10 inh 44.9 | TIM10 conf inactive
Cc1cccc(NNC(N)=S)c1	none (no result: PfHsp90 yeast 2)
CC1=NN(c2ccccc2)C(=O)/C1=C\C=C\c1ccccc1	TIM10 inh 54.1 (no result: PfHsp90 yeast 2) | TIM10 conf 38.1
Cc1ccc(S(=O)(=O)CCC(=O)OCC(=O)Nc2cc(F)ccc2C)cc1	none
COCCNC(=S)N/N=C/c1c2ccccc2cc2ccccc12	TIM10 inh 41 | TIM10 conf 37
CCOC(=O)c1sc2nc(N3CCOCC3)c3c(c2c1N)CCC3	none (no result: PfHsp90 yeast 2)
COC(=O)[C@@H]1CCCN1C(=O)CCc1nnc(CCC2CCCCC2)o1	TIM10 inh 45 | TIM10 conf inactive
Cn1cc(CN2CCc3c([nH]c4ccccc34)C2C(C)(C)C)cn1 (stereo not given)	none
CCOC(=O)C1(Cc2ccc(OC)cc2)CCN(C(=O)c2cc(C)nn2C)CC1	none
O=C(Nc1cccc(NC(=O)c2cccs2)c1)c1ccc([N+](=O)[O-])o1	SKKanGAS inh 58.8, TIM10 inh 56.4 | TIM10 conf 62.4
Nc1nc2nc(-c3ccccc3)cc(C(F)(F)F)c2s1	TIM10 inh 47.2 | TIM10 conf 39.5
COc1ccc(-c2nc3ccc(C)cn3c2NCc2ccc3c(c2)OCO3)cc1	none
O=C(NC(=S)N1CCN(c2ccc(Cl)cc2[N+](=O)[O-])CC1)c1ccco1	none
COc1ccc2nc3sc(C(=O)NCCN4CCc5ccccc5C4)cc3cc2c1	TIM10 inh 75.5 | TIM10 conf 80.0
Nc1nc2ccc(C(=O)Nc3ccccc3)cc2s1	none
O=C(O)c1ccccc1C(=O)NNc1ccc(Cl)cc1	TIM10 inh 46 | TIM10 conf 30
Cc1ccc(S(=O)(=O)N2C[C@@H]3[C@H]4CC[C@H](C4)[C@@H]3[C@@H](C)[C@H]2c2ccn(Cc3ccccc3)c2)cc1	none (no result: NALP3 yeast inh, SKKanGAS inh)
CCOc1cc(/C=C/c2ccc3cccc([N+](=O)[O-])c3n2)ccc1O	none
COc1ccc(-c2cc3c(nn2)-c2ccccc2C3=O)cc1	TIM10 inh 41.7 | TIM10 conf 45.0
Cc1ccc(CN(c2ccc(C(=O)N3CCCC3)cc2)S(C)(=O)=O)cc1	SKKanGAS inh 67, TIM10 inh 44 | TIM10 conf 47
O=C(Nc1nc(-c2cc(Cl)sc2Cl)cs1)c1ccc(Br)s1	none
CN1CCN(c2cc(C(F)(F)F)nc3ccc(F)cc23)CC1	none
Nc1c(C(=O)Nc2ccccc2F)sc2nc(-c3ccco3)ccc12	TIM10 inh 41.0 | TIM10 conf inactive
Cc1ccc(S(=O)(=O)NCCC(=O)NCCOc2ccccc2)cc1	none (no result: PfHsp90 yeast 2, SKKanGAS inh)
O=C(Nc1nc(-c2cccs2)cs1)c1ccc([N+](=O)[O-])o1	PfHsp90 yeast 2 84.5, TIM10 inh 62.5 (no result: SKKanGAS inh) | TIM10 conf 87.2
COc1ccccc1NC(=S)N/N=C/c1ccc(O)cc1	TIM10 inh 53 | TIM10 conf inactive
C=CCn1c(=O)/c(=C/c2ccc(F)cc2)s/c1=C(\C#N)c1nnc2n1CCCCC2	TIM10 inh 44 | TIM10 conf 40
Cc1[nH]c2ccccc2c1C(C#N)(C#N)C1C(=O)c2ccccc2C1=O	SKKanGAS inh 65, TIM10 inh 63 | TIM10 conf 78
c1cn2c(Nc3ccc4c(c3)OCCO4)c(-c3ccc(N4CCOCC4)cc3)nc2cn1	none
COC(=O)c1cc2ccccc2c(-c2c(OC)c(C(=O)OC)cc3ccccc23)c1OC	TIM10 inh 44.0 (no result: PfHsp90 yeast 2) | TIM10 conf 29.9
COc1ccc(Cl)cc1NC(=O)C(OC)c1ccccc1 (stereo not given)	none
O=C(N/N=C/c1ccncc1)c1cc2c(ccc3ccccc32)o1	TIM10 inh 47 | TIM10 conf 34
CC(=O)C(Sc1nc(NC(C)(C)C)nc(N(C)C)n1)C(C)=O	TIM10 inh 43.8 | TIM10 conf inactive
O=C1CSC(c2cn(-c3ccccc3)nc2-c2cc3ccccc3oc2=O)N1Cc1ccco1 (stereo not given)	TIM10 inh 42.3 (no result: PfHsp90 yeast 2) | TIM10 conf inactive
Oc1ccc(N=Nc2c(O)ccc3ccccc23)cc1	PfHsp90 yeast 2 127, TIM10 inh 54 | TIM10 conf 65
CCCN(C(=O)Cn1ncc2c(=O)oc3ccccc3c21)c1cccc(C)c1	TIM10 inh 41 | TIM10 conf inactive
O=C(NCCCC(=O)N1CCCCC1)c1ccc(Cl)cc1	none
O=C(/C=C/c1ccccc1)NNc1ccc(Cl)cc1	TIM10 inh 44 | TIM10 conf 48
COCCN1C(=O)C(=O)/C(=C(/O)c2ccc(S(=O)(=O)N3CCCCC3)cc2)C1c1ccc(OC)cc1 (stereo not given)	TIM10 inh 90 | TIM10 conf inactive
CC(=O)Nc1ccc(-n2nnnc2SCC(=O)NCc2cccs2)cc1	none
C=CCn1c(-c2cc(-c3ccccc3)sc2N)n[nH]c1=S	TIM10 inh 48.4 | TIM10 conf inactive
Oc1ccc(-c2[nH]ncc2-c2ccc(Cl)cc2)c(O)c1	none (no result: PfHsp90 yeast 2)
CC(=O)Oc1cccc(C(=O)Nc2ccccc2C(=O)N2CCCC2)c1	none
O=C(O)c1cccc(NS(=O)(=O)c2ccc(C3CCCCC3)cc2)c1	none
COc1ccc(-c2nc(C#N)c(N3CCc4ccccc4C3)o2)cc1OC	none (no result: PfHsp90 yeast 2)
CC1=CC(=C(C#N)C#N)C=C(C)N1CCC(C)C	none
Cc1ccc(Cn2c(=O)c3ccccc3n3c(CCC(=O)NCCN4CCOCC4)nnc23)cc1	TIM10 inh 96.3 | TIM10 conf inactive

Source: PubChem BioAssay
